Results as given in PubChem BioAssay (NCATS).

Assay: qHTS profiling of the MIPE4 collection as inhibitors of Plasmodium falciparum (DD2) proliferation (Rep 2) (AID 743346)
Conditions: P. falciparum Dd2 in erythrocytes, SYBR Green DNA, 72 h; at 28.5 µM unless noted
Source text: Plasmodium falciparum is a virulent malarial parasite that kills 1-2 million people worldwide each year. Transmitted by mosquitoes, the sporozoite form of the parasite enters the blood stream to infect hepatocytes, where they become merozoites that infect red blood cells (erythrocytes). Within erythrocytes, merozoites begin a […] cycle of growth and division, after which the parasite is released to infect new red blood cells. Gametocytes, which form within erythrocytes as well, circulate in the bloodstream and are ingested by the mosquito, thereby completing the life cycle. To profile malarial isolates for differential chemical responses and to identify inhibitors of malarial growth, an assay that measures P. falciparum growth and replication within erythrocytes was employed. This assay uses a DNA binding fluorescent dye (SYBR Green) to detect parasite DNA following cell lysis. Because mature erythrocytes lack DNA, only Plasmodium-derived DNA is detected.
The SYBR Green viability assay was adapted from a method described previously (Plouffe et al., 2008). For screening 3 ul culture medium was dispensed into 1536 well black clear bottom plates (Aurora Biotechnologies) using a Multidrop Combi (Thermo Fisher Scientific Inc.), 23 nL compounds in DMSO were added by a pin tool (Kalypsys), and 5 ul of erythrocytes infected with P. falciparum (0.3% parasitemia, 2.5% hematocrit final concentration) were added. The plates were incubated at 37 C in a humidified incubator in 5% CO2 for 72 h, and 2 ul lysis buffer (20 mM Tris HCl, 10 mM EDTA, 0.16% saponin, 1.6% triton X, 10X SYBR Green I supplied as 10,000X […] by Invitrogen) was added to each well. The plates were mixed for 25 sec with gentle shaking and incubated overnight at room temperature in the dark. The following morning, fluorescence intensity at 485(14) nm excitation and 535(25) nm emission wavelengths was measured on an EnVision (Perkin Elmer) plate reader. Plate reads were normalized relative to the control inhibitor (0.29 uM artemisinin) and vehicle (DMSO) wells present on each plate and then corrected by an algorithm using vehicle-only control plates at the beginning and end of the compound plate stack.

In order of rising parasite growth, % of control (lower = inhibition):
1. C[C@H](CCC(=O)O)[C@H]1CC[C@H]2[C@H]3[C@@H](CC[C@]12C)[C@@]1(C)CC[C@@H](O)C[C@H]1C[C@@H]3O  16.6%
2. CC(=O)N(O)CCCP(=O)(O)O  18.1%
3. NC(=O)c1cccc(-c2cccc(OC(=O)NC3CCCCC3)c2)c1  37.9%
4. COC1CCC(N(C(=O)C2CCC(C)CC2)c2cc(C3=CCCCC3)sc2C(=O)O)CC1 (stereo not given)  44.7%
5. CCN1C[C@H](C)n2c(c(O)c3c(=O)n(Cc4ccc(F)c(Cl)c4)nc(C(=O)NC)c32)C1=O  45.4%
6. C=C1C[C@@]2(O)O[C@@]3(C[C@H]2C(C)C)[C@H](C)CC[C@H]13  48.2%
7. COc1ccc2cc1Oc1ccc(cc1)C[C@H]1c3cc(c(OC)cc3CCN1C)Oc1c(OC)c(OC)cc3c1[C@H](C2)N(C)CC3  50.7%
8. NC(=O)c1ncn([C@@H]2O[C@H](CO)[C@@H](O)[C@@H]2O)n1  53.8%
9. O=C1C[C@@H](c2ccc(O)cc2)Oc2cc(O)cc(O)c21  56.8%
10. CC(=O)O[C@H]1C[C@@H]2CC[C@H]3[C@H]4C[C@H]([N+]5(C)CCCCC5)[C@@H](OC(C)=O)[C@@]4(C)CC[C@@H]3[C@@]2(C)C[C@H]1[N+]1(C)CCCCC1  58.4%
11. CC=CCC=CCCC(=O)[C@H]1O[C@@H]1C(N)=O  60%
12. CN1C2CCC1CC(OC(=O)C(CO)c1ccccc1)C2 (stereo not given)  62.2%
13. CC(N[C@H]1CCCC[C@H]1NC(=O)c1ccc(Cl)cc1)c1cccc2ccccc12 (stereo not given in full)  64%
14. COc1ccc2c3c1OC1C[C@@H](O)C=C[C@@]31CCN(C)C2 (stereo not given in full)  65.2%
15. Cc1cc(O)c2c(c1)C(=O)c1cc(O)cc(O)c1C2=O  66.9%
16. COC(=O)C[C@](O)(CCCC(C)(C)O)C(=O)O[C@@H]1C(OC)=C[C@]23CCCN2CCc2cc4c(cc2[C@H]13)OCO4  67.1%
17. C[C@H](CCC(=O)O)[C@H]1CC[C@H]2[C@@H]3[C@H](O)C[C@@H]4C[C@H](O)CC[C@]4(C)[C@@H]3CC[C@]12C  67.3%
18. CCOC1OC(=O)C[C@H]1NC(=O)[C@@H]1CCCN1C(=O)[C@@H](NC(=O)c1ccc(N)c(Cl)c1)C(C)(C)C (stereo not given in full)  67.6%
19. CN1C(=O)C[C@H](C(=O)N[C@@H](Cc2cnc[nH]2)C(=O)N2CCC[C@@H]2C(N)=O)NC1=O  70.2%
20. Nc1nc(OCc2ccccc2)c2[nH]cnc2n1  72.1%
21. CN1[C@H]2CC(OC(=O)[C@@H](CO)c3ccccc3)C[C@H]1[C@H]1O[C@H]12 (stereo not given in full)  72.3%
22. CC1(C)CC(O)CC(C)(C)N1[O]  73%
23. CC(C)OC(=O)[C@H](C)N[P@](=O)(OC[C@H]1O[C@@H](n2ccc(=O)[nH]c2=O)[C@](C)(F)[C@H]1O)Oc1ccccc1  78.3%
24. c1coc(CNc2ncnc3nc[nH]c23)c1  80%
25. O=C(O)c1ccccc1C(=O)Nc1ccc(-c2ccccc2)cc1  82.2%
26. COc1ccc(C2(C#N)CCC(C(=O)O)CC2)cc1OC1CCCC1 (stereo not given)  88.4%
27. C[C@H]1[C@H](NC(=O)C(=NOC(C)(C)C(=O)O)c2csc(N)n2)C(=O)N1S(=O)(=O)O  91.7%
28. Cc1cn([C@@H]2C[C@@H](O)[C@H](CO)O2)c(=O)[nH]c1=O  94.9%
29. C=C(C)[C@@H]1CC[C@]2(C(=O)O)CC[C@]3(C)[C@H](CC[C@@H]4[C@@]5(C)CC[C@H](O)C(C)(C)[C@@H]5CC[C@]43C)[C@@H]12  97%
30. O=C1c2cccc(O)c2C(=O)c2c(O)cc(CO)cc21  97.1%
31. CNC1[C@H](O)C(O[C@@H]2C(O)C(O[C@H]3O[C@H]([C@@H](C)NC)CC[C@H]3N)[C@@H](N)C[C@H]2N)OC[C@]1(C)O (stereo not given in full)  111%
32. Cc1ncc(C[n+]2csc(CCO)c2C)c(=O)[nH]1  113%
33. CC(C(=O)O)c1ccc(-c2ccccc2)c(F)c1 (stereo not given)  114%
34. COc1cc(CNC(=O)CCCCC=CC(C)C)ccc1O  129%
35. O=C(O)C(=O)Nc1cccc(C2=NN=N[N]2)c1  136%
36. CN[C@H](CC(C)C)C(=O)N[C@H]1C(=O)N[C@@H](CC(N)=O)C(=O)N[C@@H]2C(=O)N[C@H]3C(=O)N[C@H](C(=O)N[C@H](C(=O)O)c4cc(O)cc(O)c4-c4cc3ccc4O)[C@H](O)c3ccc(c(Cl)c3)Oc3cc2cc(c3O[C@@H]2O[C@H](CO)[C@@H](O)[C@H](O)[C@@H]2O[C@H]2C[C@](C)(N)[C@H](O)[C@H](C)O2)Oc2ccc(cc2Cl)[C@H]1O  150%
37. O=c1[nH]c(=O)n([C@H]2C[C@@H](O)[C@@H](CO)O2)cc1C=CBr  157%
38. CC[C@H](CC[C@@H](C)[C@H]1CC[C@H]2[C@@H]3CC=C4C[C@@H](O)CC[C@]4(C)[C@@H]3CC[C@]12C)C(C)C  179%

In order of falling parasite growth, % of control (lower = inhibition):
1. CC[C@H](C=C[C@@H](C)[C@H]1CC[C@H]2[C@@H]3CC=C4C[C@@H](O)CC[C@]4(C)[C@@H]3CC[C@]12C)C(C)C  117% [at 9.64 µM]
2. NC1=N[C@H]2[C@H](CS[C@H]2CCCCC(=O)O)N1  82% [at 9.64 µM]
